Compounds with a hit are over-represented: about 7.4% of the library has one in this group of screens.
NPC1 promoter act: activates the NPC1 promoter; Huh7 NPC1 promoter luciferase reporter, 24 h; Potency, µM (top dose mostly 9.22 µM), for the others: at the highest dose activation, hits mostly activators; AID 485313; hit rate 2.4% among 320,000; further: % of control where 0% means no effect; nearly all actives have a fitted effect of over 60% in size
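Readout is luciferase luminescence, reflecting NPC1 promoter activation in stably transfected Huh7 cells after 24 h compound exposure at 37 °C in reduced-serum medium with 10% FBS.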
ELG1 genotox: genotoxicity induction in ELG1-luciferase HEK293T cells. Potency, µM (top dose mostly 46 µM), without a hit: top-dose activity change, positive = activation, most hits filed as activators. hit rate 1.3% among 330,000. AID 504466. HEK293T ELG1-luciferase reporter, luminescence, 16 h; further: % of control where 0% means no effect; nearly all actives have a fitted effect of over 60% in size
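Luminescence read-out: rising ELG1-luciferase signal, reflecting elevated ELG1 protein under genetic stress, flags genotoxic compounds. Cells were treated for 16 hr at 37 °C before ONE-Glo detection.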
FLuc modulator: inhibits or activates purified firefly luciferase, miR-21 counter-screen | P08659 | purified FLuc, Km substrates, luminescence inhibition | Potency, µM (doses to about 57.5 µM), inactives show at the top dose activity change, negative = inhibition, actives largely listed as inhibitors | hit rate 6.9% among 360,000;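 further: plate controls were vehicle for no effect and reference inhibitor for full effect; nearly all actives have a fitted effect of over 55% in size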
Target sequence (P08659 whole entry, looked up): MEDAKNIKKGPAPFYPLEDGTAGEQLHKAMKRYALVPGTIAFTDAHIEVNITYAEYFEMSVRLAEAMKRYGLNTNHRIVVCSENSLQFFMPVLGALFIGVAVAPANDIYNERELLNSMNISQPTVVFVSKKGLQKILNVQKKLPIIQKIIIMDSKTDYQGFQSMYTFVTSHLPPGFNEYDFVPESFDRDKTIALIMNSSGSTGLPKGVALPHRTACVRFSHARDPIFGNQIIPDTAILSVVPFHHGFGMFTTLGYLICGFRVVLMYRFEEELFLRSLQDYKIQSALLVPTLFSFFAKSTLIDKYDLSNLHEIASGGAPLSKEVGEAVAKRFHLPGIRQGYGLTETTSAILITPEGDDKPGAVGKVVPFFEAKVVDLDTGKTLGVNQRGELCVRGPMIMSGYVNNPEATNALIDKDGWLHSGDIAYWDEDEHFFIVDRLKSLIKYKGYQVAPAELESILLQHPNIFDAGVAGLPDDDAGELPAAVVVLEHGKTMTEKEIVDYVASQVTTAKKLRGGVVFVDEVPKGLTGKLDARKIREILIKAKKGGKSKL
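Biochemical qHTS of compounds, final roughly 60 µM downward over six points, against 10 nM purified firefly luciferase using Km concentrations of substrates (10 uM D-luciferin, 10 uM ATP) in Tris acetate pH 7.5 buffer; luminescence output.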
Rab9 prom act: Rab9 promoter activation | Huh7 Rab9 promoter-luciferase reporter, luminescence, 24 h | Potency, µM (series often up to 9.22 µM), without a hit: top-dose activation, negative = inhibition, actives largely listed as activators | hit rate 2.8% among 320,000; further: % of control where 0% means no effect; nearly all actives have a fitted effect of over 60% in size
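Luminescence from Amplite-detected luciferase (10 minutes, ambient) reports Rab9 promoter activation. Before that, stable Rab9-luciferase Huh7 cells (1500/well, reduced-serum OP-MEM I plus 10% FBS) were exposed to compound for 24 hours at 37C.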
SMN2 splice up: SMN2 splice variant enhancement. HEK293 SMN2-luciferase splicing reporter, luminescence, 30-36 h. Potency, µM (doses to about 46.1 µM), inactives show at the highest dose activity change, positive = activation, usual class: activators. hit rate 2.8% among 210,000. AID 1458; further: % of control where 0% means no effect; nearly all actives have a fitted effect of over 55% in size
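HEK293 cells carry an SMN2 […]–luciferase reporter in which exon 7 inclusion puts luciferase in frame. Cells were plated 10-12 h before compound addition, then incubated 30-36 h at 37C. ONE-Glo luminescence was read; sodium butyrate at 4.5 mM final served as control.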
Active calls of the source: *; u = inconclusive; x = not tested or not shown; [ ] = another dose, or the depositor's remark. The call rests on the fitted dose curve; in most records, active means well fitted curve in the direction sought with a large enough effect; inconclusive means small, poorly fitted or top-dose-only effect, or another doubt; inactive means no such curve, though single readings can be large; an effect the other way counts as inactive or inconclusive. Potency means the concentration at half of the fitted maximal effect.

SMILES | NPC1 promoter act | ELG1 genotox | FLuc modulator | Rab9 prom act | SMN2 splice up
Clc1cccc(Nc2nnc(-c3ccccc3)c3ccccc23)c1 | x | x | x | x | -47%
COC(=O)CC1=NN(c2nc3ccccc3s2)C(=O)/C1=C/N(C)C | 15% | -6% | u | 17% | 2%
Cc1cccc(C)c1NC(=O)CN1C(=O)C2CC=CCC2C1=O (configuration not stated) | -2% | 3% | 5% | -3% | x
CCOc1ccccc1/C=C/c1cc(C(=O)O)c2ccccc2n1 | 22% | 10% | 13µM* | 14% | x
COc1ccccc1NC(=O)c1cc2ccccc2o1 | u | u | 6.7µM* | u | 22µM*
c1cc2c(cc1-c1csc(NNC3=NCCCCC3)n1)OCCO2 | 8% | 15% | 19µM* | u | 17%
CCOC(=O)Cc1csc(NC(=O)c2csc3c2CCCC3)n1 | -2% | -5% | 4.8µM* | -6% | -35%
Nc1ccc(NC(=O)c2cccs2)cc1 | 9% | 9% | -17% | 23% | x
CCC(C)n1c(=N)c(C(=O)NCc2ccccc2)cc2c(=O)n3cc(C)ccc3nc21 (configuration not stated) | x | x | -4% | x | 10%
Cc1ccc(S(=O)(=O)Nc2ccc(N=Nc3ccc(O)cc3)cc2)cc1 | 1% | 4% | -11% | -4% | 16%
Cc1noc(C)c1C(=O)N1CCC2(CC1)CN(c1ccccn1)C2 | x | x | x | x | -14%
COc1cccc(C(=O)CSc2nnc(-c3cccs3)o2)c1 | -1% | 3% | -5% | 3% | -2%
COc1ccc(OC)c(S(=O)(=O)N2Cc3ccccc3CC2C(=O)Nc2ccc(C)cc2C)c1 (configuration not stated) | x | x | 0% | x | 6%
O=C(NCc1ccccc1Br)c1ccc2c(c1)nc1n2CCOC1 | x | x | -3% | x | x
CC(=O)c1ccc(N2CCN(C(=O)c3ccco3)CC2)c(F)c1 | u | u | -23% | u | 2.8µM*
C=CC1=C2C=C(C3CC3)N(c3ccc(OC)cc3)C=C2C(=O)C(C)(OC(=O)c2ccco2)C1=O (configuration not stated) | x | x | x | x | 14%[9.22 µM]
COc1ccc(N/C=C2/Sc3ccccc3NC2=O)cc1 | u | u | 2.7µM* | u | 13µM*
O=C(Nc1ccc(CN2CCOCC2)cc1)c1ccc(Cl)cc1 | u | u | 17µM* | u | x
COC(=O)c1ccc2c(c1)N(CC(=O)Nc1ccc(C)cc1Cl)C(=O)c1ccccc1S2 | x | x | 1% | x | x
CCc1ccc(NC(=O)Cn2c(=O)n(-c3ccc(Cl)c(Cl)c3)c(=O)c3c(C)c(C)sc32)cc1 | x | x | 1% | x | 0%
C=CCOC(=O)N[C@H](C[N+](=O)[O-])c1ccccc1 | x | x | x | x | -1%
COc1cccc([C@@H]2Oc3ccc(OC)cc3C[C@H]2OC(=O)NCc2ccco2)c1 | x | x | x | x | 5%
C[C@@H]1CC[C@H]2[C@H](C)C3[C@H](C[C@H]4[C@@H]5CC=C6C[C@@H](O)CC[C@@]6(C)[C@@H]5C[C@@H](O)[C@]34C)N2C1 (some centres not stated) | x | x | x | x | 2%[9.22 µM]
Cc1ccc(Cn2ccn(Cc3ccccc3F)c(=O)c2=O)cc1 | x | x | -5% | x | x
COCCN(CCOC)Cc1c(O)ccc2c1O/C(=C\c1ccc(C)o1)C2=O | -2% | -1% | u | -2% | x
SMILES | NPC1 promoter act | ELG1 genotox | FLuc modulator | Rab9 prom act | SMN2 splice up
C[C@H]1Cc2c(-c3ccccc3)nc3c(c2CO1)CN(C(=O)c1cc(I)ccc1F)CC3 | x | x | x | x | 3%[9.22 µM]
O=C(O)c1cccc(N/N=C/c2cc(Br)cc(Br)c2O)c1 | u | u | 24µM* | 2.8µM* | 4%[1.84 µM]
COc1ccc2[nH]c(-c3ccc(C)cc3)cc(=O)c2c1 | u | 2.9µM* | 1.5µM* | 2.5µM* | 1.3µM*
O=C(Nc1ccc2c(c1)OCCO2)c1ccccn1 | 0.79µM* | 1µM* | 0.85µM* | 0.32µM* | 1.3µM*
Cc1cccc(/C=C/c2nc3ccccc3c(=O)[nH]2)c1 | u | 8.2µM* | 1.1µM* | u | 4.5µM*
COC(=O)C1=C(C(=O)OC)[C@@H]2N(Cc3ccccc3)c3ccccc3[C@@]23C[C@@H](C(=O)OC)N(S(=O)(=O)c2ccc(C)cc2)C3=N1 | x | x | x | x | -6%[9.22 µM]
Clc1cccc(/C=N/N2CCN(Cc3ccccc3)CC2)c1 | u | u | 17µM* | u | x
COC(=O)c1ccccc1NC(=O)Nc1cc(C(C)(C)C)on1 | 2µM* | 16µM* | -9% | 0.89µM* | x
Cc1cc(/C=N/NC(=O)c2nn(C)cc2Cl)c(C)n1-c1cccc(Br)c1 | -2% | 4% | 24µM* | -5% | -20%
COc1ccc(NC(=O)CSc2nc3ccccc3n2-c2ccccc2)c([N+](=O)[O-])c1 | -4% | 0% | -1% | -8% | -14%
CC(C)c1nnc(NC(=O)c2cccc(NC(=O)C(F)(F)F)c2)s1 | 3.5µM* | u | 21µM* | 1.3µM* | 14µM*
Cc1sc(NC(=O)c2ccco2)nc1-c1ccc2c(c1)CC(C)N2C(=O)C1CC1 (configuration not stated) | -1% | -31% | 19µM* | 12% | -38%
CC(=O)c1ccccc1NC(=O)c1ccc2c(c1)NC(=O)C(C)S2 (configuration not stated) | u | u | 15µM* | u | x
Cc1nc2cc(NC(=O)Nc3cccc4ccccc34)ccc2n1C | 3.2µM* | u | 0.95µM* | 0.89µM* | 4µM*
Cc1ccc2onc(CC(=O)N(C)c3ccccc3)c2c1 | x | x | 4.8µM* | x | x
COc1cccc(/C=N\n2c(C)nnc2C)c1OC | 2% | 1% | 1% | 5% | x
C=CCn1c(=O)c2ccccc2n2c(SCc3nc4ccccc4s3)nnc12 | 5% | u | 12µM* | u | -26%
O=C(/C=C/c1cccc(F)c1)c1ccc(N2CCOCC2)cc1 | u | u | 1.1µM* | u | x
COC(=O)[C@@H]1CCCN1C(=O)CCc1nnc(CCc2c[nH]c3ccccc23)o1 | 12% | 8% | 17µM* | 13% | x
CC(C)OCCCN1C(=O)c2[nH]nc(-c3ccccc3O)c2C1c1ccccc1F (configuration not stated) | x | x | -2% | x | -5%
CCn1c(=O)cc(OCC(=O)N(C)c2ccc(OC)cc2)c2ccccc21 | x | x | 2% | x | 6%
Cn1c(=O)c2cc(C(=O)N3CCN(c4cccc(C(F)(F)F)c4)CC3)sc2c2ccccc21 | x | x | 0% | x | -1%
CN(C)c1ccc(/C=N\NC(=O)c2cccc3cc[nH]c23)cc1 | 22% | u | 12µM* | u | x
COc1ccc(/C=C/C(=O)c2ccc3c(c2)OCO3)cc1OC | 10% | u | 15µM* | -1% | x
COc1ccc(-c2nc(-c3ccccc3)oc2NC(C)C)cc1 | x | x | x | x | -9%
COc1ccc(C)cc1-n1nnnc1SCc1nc2ccccc2s1 | u | 10% | 11µM* | u | -21%
CCC(Sc1nc2ccccc2c2nc(CCc3c(C)n[nH]c3C)nn12)C(=O)Nc1ccc(F)cc1 (configuration not stated) | x | x | -3% | x | x
c1ccc(N2CC3CCc4ccccc4C3=N2)cc1 (configuration not stated) | u | u | 8.5µM* | 3.2µM* | x

High-throughput results as filed in PubChem BioAssay.
